Measured values taken from PubChem BioAssay AID588790 (National Center for Advancing Translational Sciences (NCATS), 2011).
The campaign covered roughly 1,200 compounds. About 85 (7%) were called active. Calls follow the shape of the full dose curve. The list comes from a sample in which actives are over-represented; it also holds similar structures and randomly drawn compounds. Entries that show only a call come without a potency.

The molecules below were run against Beta-2 adrenergic receptor (Homo sapiens) (UniProt P07550) (assay: qHTS assay of beta-arrestin-biased ligands of beta2-adrenergic receptor: Hit Validation with GloSensor). Settings: W9-Glo22F cells, GloSensor cAMP luminescence, beta2AR agonism; activation: at 46.1 µM (top of the series).
Method in brief: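 Luminescence measured 10 min after GloSensor reagent addition at room temperature. Preceded by compound pinning onto W9-Glo22F cells that had been cultured overnight at 37 deg C under 5% CO2.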
Potency is read from the fitted curve at half-maximal effect.

Beta-2 adrenergic receptor (Homo sapiens), sequence (P07550 whole entry, looked up): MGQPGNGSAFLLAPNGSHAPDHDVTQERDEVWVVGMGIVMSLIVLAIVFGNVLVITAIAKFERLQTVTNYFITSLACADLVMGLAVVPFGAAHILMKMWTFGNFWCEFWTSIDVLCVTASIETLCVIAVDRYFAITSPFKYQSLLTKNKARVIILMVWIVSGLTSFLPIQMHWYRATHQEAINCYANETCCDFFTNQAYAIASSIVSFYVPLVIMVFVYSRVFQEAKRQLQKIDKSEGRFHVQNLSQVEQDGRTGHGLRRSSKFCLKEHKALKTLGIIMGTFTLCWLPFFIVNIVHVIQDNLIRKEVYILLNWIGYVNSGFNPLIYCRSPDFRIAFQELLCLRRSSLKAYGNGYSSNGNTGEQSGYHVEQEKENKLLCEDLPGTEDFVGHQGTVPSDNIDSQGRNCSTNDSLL

Compound	Potency
COc1ccc(NC(=O)c2cc3c(-c4ccc(OC)c(OC)c4)nn(C)c3s2)cc1OC	inactive
NC(=S)N/N=C1\CCOc2ccc(F)cc21	inactive
Cc1cc(C(=O)CN2C(=O)NC3(CCCc4ccccc43)C2=O)c(C)n1C (stereo not given)	inactive
C/C(=N\NC(=S)NCc1ccccc1)c1ccccc1F	inactive
Clc1ccc(OCc2nc(-c3ccccn3)n[nH]2)cc1	inactive
Cc1ccc(CNc2ccc(O)cc2)cc1	inactive
O=c1c2cn[nH]c2nc(SCc2ccccc2F)n1-c1ccc(Br)cc1	inactive
S=c1nc2ccccc2c2nc(-c3ccccc3)[nH]n12	18.4 µM (active)
C=C(C)CNC(=S)N/N=C/c1ccco1	inactive
COc1cc(OC)c(NS(=O)(=O)c2cc(C(=O)OC(C)C(=O)NC3CC3)c(Cl)cc2Cl)cc1Cl (stereo not given)	inactive
Cc1ccc(/C(=N/Nc2ncnc3ccccc23)C(=O)O)cc1	inactive
C=CCn1c(CCn2c3ccccc3c3ccccc32)n[nH]c1=S	inactive
C/C(=N\NC(=S)NC1CCCCC1)c1cccs1	inactive
CCCNC(=O)COc1ccc2c(=O)c(Oc3ccccc3F)coc2c1	inactive
Cc1ccc2cccc(SCC(=O)Nc3ccc(F)cc3)c2n1	inactive
COC(=O)c1scc(C)c1S(=O)(=O)Nc1ccc(C)cc1	inactive
FC(F)(F)c1cc(Nc2ccccc2)nc(-c2ccccn2)n1	18.4 µM (active)
CCN(CC)c1ccc(/C=N/Nc2nc(C)cc(C)n2)cc1	inactive
CCOc1ccc(/C(CCC(=O)O)=N/NC(=S)NCCc2ccccc2)cc1	inactive
Cc1ccc(NC(=S)N2CCn3cccc3C2c2cccnc2)cc1 (stereo not given)	inactive
CCc1ccc(CNc2ccc(O)cc2)cc1	inactive
CCN(CC)c1cc(C(F)(F)F)nc(-c2ccccn2)n1	inactive

Compound	Potency
Cc1ccccc1-c1nc2c3ccccc3nc(=S)n2[nH]1	inactive
CCN(CC)C(=O)CN(c1cccc(OC)c1)S(=O)(=O)c1ccc(C)cc1	inactive
COc1ccc2c(c1)c(=O)c(C(=O)c1ccccc1)cn2Cc1ccccc1	inactive
C=C(C)C(=O)OC1(C(F)(F)F)Oc2cc(C)ccc2NC1=O (stereo not given)	inactive
O=C(C[C@H]1C[C@H](C(=O)N2CCCCC2)[C@@]2(CCc3ccccc3)c3[nH]c4cc(-c5ccco5)ccc4c3CCN2C1=O)NCCC1=CCCCC1	inactive
O=C(Nc1ccc(Nc2ccccc2)cc1)c1cc([N+](=O)[O-])ccc1Cl	inactive
CC1CCN(c2c(NCc3ccc(C(=O)NCCc4ccc(Cl)cc4)cc3)c(=O)c2=O)CC1	inactive
Cc1ccc(N(Cc2cc(=O)[nH]c3ccccc23)C(=O)c2ccco2)cc1	inactive
COC(=O)CSc1ccc2nnc(-c3ccc(OC)c(OC)c3)n2n1	25.9 µM (active)
COc1c(O)cc(O)c2c(=O)cc(-c3ccccc3)oc12	inactive
COc1cccc(/C=N/Nc2ncc(C(F)(F)F)cc2Cl)c1O	25.9 µM (active)
Fc1ccccc1/C=N/n1cc(-c2ccccc2)[nH]c1=S	inactive
Cn1c(O)c(/C=N/NC(=O)c2cc3ccccc3cc2O)c2ccccc21	inactive
COc1ccccc1NC(=S)N/N=C1\CC(C)(C)Oc2ccc(O)cc21	inactive
Oc1[nH]c2ccc(Br)cc2c1N=NC(=S)NCC1CCCO1 (stereo not given)	inactive
O=C(c1ccccc1)c1ccc2nc(-c3ccco3)c(-c3ccco3)nc2c1	32.6 µM (active)
Cc1ccnc(NC(=O)c2c(-c3ccccc3Cl)noc2C)c1	inactive
CCNC(=S)N/N=C/c1ccco1	inactive
O=C(Cn1c(=O)c2sccc2n(Cc2cccc([N+](=O)[O-])c2)c1=O)NCCc1ccccc1	inactive
CCN(CC)S(=O)(=O)c1ccc(N=Nc2c(C)[nH]n(C(N)=S)c2=O)cc1	inactive
CCOC(=O)c1cnc(-n2nc(C)cc2C)nc1NC	inactive
COc1ccccc1N1CCN(C(=O)c2cc3ccccc3[nH]2)CC1	inactive

Compound	Potency
NC(=S)N/N=C/c1ncc(C(F)(F)F)cc1Cl	inactive
CN(C(=O)CSc1ccncc1)C1CCCN(Cc2ccccc2F)C1 (stereo not given)	inactive
Cc1ccc(-n2c(SCC(=O)NCc3ccco3)nc3c(sc4ccccc43)c2=O)cc1	inactive
CCCCCC1CC(/C(C)=N/NC(N)=O)OC1=O (stereo not given)	29.1 µM (active)
COc1ccc(CNc2nc(SCC(=O)NCc3ccco3)nc3ccccc23)cc1	inactive
O=C(NCCOc1cccnc1)C1CCC(=O)N(Cc2ccccc2F)C1 (stereo not given)	9.2 µM (active)
O=C(CSCC(=O)Nc1cccc([N+](=O)[O-])c1)Nc1ccccc1	inactive
NC(=S)N/N=C/c1ccc(-c2cccc([N+](=O)[O-])c2)o1	20.6 µM (active)
COc1cnc(-c2ccccn2)nc1Sc1ccccc1Cl	inactive
CC(C)Oc1ccc(/C=N/NC(N)=S)cc1	inactive
c1coc(CNc2nc3nonc3nc2NCc2ccco2)c1	inactive
COc1c(-c2ccc(O)c(O)c2)oc2cc(O)cc(O)c2c1=O	20.6 µM (active)
Cc1cccc(NC(=S)N/N=C/c2cccc([N+](=O)[O-])c2)c1	inactive
COc1cc(/C=N/NC(=O)c2cncc(Br)c2)cc([N+](=O)[O-])c1O	inactive
COc1ccc(-c2cc(C(F)(F)F)nc(SCC(=O)NCc3ccco3)n2)cc1OC	13 µM (active)
CO/C=C\C=C/c1nnn(-c2ccc(Cl)cc2)n1	inactive
CCC(=O)N1CCC2(CC1)Oc1ccc(Cl)cc1C(=O)C21CC(c2ccccc2)=NO1 (stereo not given)	23.1 µM (active)
COc1ccc(C(C)NC(=O)c2ccc(Br)cc2)cc1OC (stereo not given)	inactive
CC(CCc1ccccc1)NCC(O)c1cccc([N+](=O)[O-])c1 (stereo not given)	0.0206 µM (active)
COc1ccc(/C(C)=N/Nc2nc3ccccc3nc2C)cc1OC	25.9 µM (active)
Cc1cccc(NC(=S)NCc2ccco2)n1	inactive
O=[N+]([O-])c1ccc(Cl)c(C2Nc3cccc4cccc(c34)N2)c1	0.0046 µM (active)

Compound	Potency
CCNc1nc(NCC)nc(N/N=C/c2ccc(N(C)C)cc2)n1	inactive
CN1CCN(C(=O)c2ccccc2[N+](=O)[O-])CC1	inactive
S=C(Nc1ccccc1)Nc1nc2ccccc2n1CCOc1ccc(Br)cc1	inactive
Cc1ccc(NC(=S)NC(NC(=O)c2ccco2)C(Cl)(Cl)Cl)cc1 (stereo not given)	inactive
C[C@H](C(=O)CC(=O)OC(C)(C)C)[C@H](O)c1ccccc1	inactive
COc1ccc(/C(C)=N/NC(=S)NCCc2ccccc2)c(O)c1	inactive
CC(C)C(=O)N1CCC2(CC1)Oc1ccc(Cl)cc1C(=O)C21CC(c2ccccc2)=NO1 (stereo not given)	inactive
Cc1nc2ccccc2c(=O)n1N	inactive
O=C1C=CC(O)(c2cc(=O)c3c(O)cc(O)cc3o2)C=C1	inactive
CCOc1ccc(C(C)=O)cc1COC(=O)CN1C(=O)NC2(CCCC2)C1=O	inactive
Cc1cc(/C=N/NC(N)=S)c(C)n1-c1ccc(Cl)cc1	inactive
C[C@H](NC(=O)c1ccccc1)C(=O)Nc1nc(-c2ccccn2)cs1	inactive
COc1ccc(NC(=S)N2CCc3ccccc3C2)cc1	inactive
COc1cc(C(c2nnnn2C(C)(C)C)N2CCN(C)CC2)cc(OC)c1OC (stereo not given)	inactive
NS(=O)(=O)c1ccc(CCNC(=O)CSc2ccc(Cl)cc2)cc1	inactive
COc1ccc2c(C)nc(Nc3nc(C)cc(C)n3)nc2c1	inactive
CCOC(=O)C1=C(C)N(c2ccc(OC)cc2)C(=O)/C1=C\c1ccc(O)c(OCC)c1	inactive
Cn1c(CNC(=O)c2ccccc2F)nnc1SCC(=O)c1ccccc1	inactive
C=CC[n+]1c(-c2ccc(C)cc2)csc1NNC(=O)Nc1ccccc1	inactive
CCOC(=O)NC(=S)Nc1ccc(C(C)(C)C)cc1	inactive
COCCNC(=S)N/N=C(\C)c1ccccc1F	29.1 µM (active)
O=C(N/N=C/c1cn(-c2ccccc2)nc1-c1cc2ccccc2o1)c1cccnc1	inactive

Compound	Potency
Oc1ccccc1/C=N/Nc1nc2ccccc2o1	inactive
CC1=NN(C(N)=S)C(=O)C1N=Nc1ccccc1 (stereo not given)	18.4 µM (active)
CN1CCN(C(=S)NC(=O)c2ccc(Br)cc2)CC1	10.3 µM (active)
COc1ccc(NC(=O)C(=O)NCC(c2ccco2)N2CCc3ccccc32)cc1 (stereo not given)	inactive
Oc1ccc(/C=N/NC(=S)NC2CC3CCC2C3)cc1 (stereo not given)	inactive
O=C1NC(=NCc2ccccc2)S/C1=C/c1ccc(O)cc1	23.1 µM (active)
CCc1cc(C(=O)N(CC(C)C)c2c(N)n(Cc3ccccc3)c(=O)[nH]c2=O)sc1C	inactive
COc1ccc(Oc2nc(-c3ccncc3)nc3ccccc23)cc1	29.1 µM (active)
C=CCNC(=S)N/N=C(\C)c1cccc(NC(C)=O)c1	23.1 µM (active)
C/C(=N\NC(=S)NC(C)C)c1ccc(Cl)s1	inactive
COc1ccccc1NC(=O)COC(=O)c1ccc2ccccc2n1	inactive
NNc1ccc(Cl)nn1	inactive
O=C(/C=C/c1ccc(F)cc1)NC(=S)N1CCN(Cc2ccccc2)CC1	inactive
O=C1NC2(C=Cc3c(ccc4ccccc34)O2)Oc2ccccc21 (stereo not given)	inactive
C=CCNC(=S)N/N=C(\C)c1cccc(OC)c1	inactive
CCCN(CC(=O)Nc1ccc(Cl)cc1Cl)C(=O)/C=C/c1ccco1	inactive
COC(=O)C1=C(C)N(Cc2ccc(C)cc2)C(=O)/C1=C\c1ccc(O)c(OC)c1	inactive
Nc1c(Cl)ncnc1N/N=C/c1ccc2ccccc2n1	inactive
Cn1c(SCC(=O)N/N=C/C=C/c2ccco2)nc2ccccc21	inactive
S=C(Nc1nc2c(s1)CCCC2)NC1CC1	inactive
CCCNC(=O)Cn1cnc2sc(C(=O)Nc3ccc4c(c3)OCO4)c(C)c2c1=O	inactive
O=C(/C=C/c1ccccc1)Oc1cccc2cccnc12	inactive
